Measured values as given in PubChem BioAssay (NCI).
About 83,000 compounds went through this panel and 20% of them were active in at least one assay; those are over-represented in the sample as a whole.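 How to read the values: 0–100, growth inhibition (40 = 60% inhibited); 0, no net growth; -100 to 0, cell death (-40 = 40% of starting cells died; -100 = all dead).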 Calls of active or inactive are those of the source. How the source made its calls: active means growth percent below 10; inactive means the rest.

Tests used:
Test in all cases: NCI-60 one-dose screen, 48 h (100 = growth as untreated, 0 = no growth, -100 = all killed)
HT29 colon = conditions: 10 µM unless noted
SNB-75 CNS = conditions: 10 µM unless noted
U251 CNS = conditions: 10 µM unless noted
PC-3 prostate = conditions: 10 µM unless noted
SK-MEL-5 melanoma = conditions: 10 µM unless noted
UACC-62 melanoma = conditions: 10 µM unless noted
SK-MEL-28 melanoma = conditions: 10 µM
SK-MEL-2 melanoma = conditions: 10 µM unless noted
SN12C renal = conditions: 10 µM unless noted
UO-31 renal = conditions: 10 µM unless noted
TK-10 renal = conditions: 10 µM unless noted
ACHN renal = conditions: 10 µM unless noted
CAKI-1 renal = conditions: 10 µM unless noted
A498 renal = conditions: 10 µM unless noted
CCRF-CEM leukemia = conditions: 10 µM unless noted
MOLT-4 leukemia = conditions: 10 µM unless noted
SR leukemia = conditions: 10 µM unless noted
LOX IMVI melanoma = conditions: 10 µM unless noted
SNB-19 CNS = conditions: 10 µM unless noted
EKVX NSCLC = conditions: 10 µM unless noted

Measured: growth

COc1cc(C(=O)O/N=C(\N)Cc2cccc3ccccc23)cc(OC)c1OC
inactive: PC-3 prostate 27.6% | SN12C renal 63% | ACHN renal 42.9% | CAKI-1 renal 22.9% | A498 renal 44.6%
active: HT29 colon -74.3% | SNB-75 CNS -19.4% | U251 CNS -67.8% | SK-MEL-5 melanoma -97.9% | UACC-62 melanoma -88.3% | SK-MEL-28 melanoma -97% | SK-MEL-2 melanoma -80.9% | UO-31 renal -44.3% | TK-10 renal -43.8% | CCRF-CEM leukemia -5.01% | MOLT-4 leukemia 1.56% | SR leukemia -30.4%

O=c1[nH]nnc2c1ncn2C1OC(CO)C(O)C1O (stereo not drawn)
active: SK-MEL-2 melanoma 6%
inactive: HT29 colon 50.4% | SNB-75 CNS 44.8% | U251 CNS 97.7% | PC-3 prostate 50.6% | SK-MEL-5 melanoma 91.8% | UACC-62 melanoma 58% | LOX IMVI melanoma 22.6% | SK-MEL-28 melanoma 102% | SN12C renal 97.7% | UO-31 renal 36% | TK-10 renal 39.8% | ACHN renal 30.2% | CAKI-1 renal 25.2% | A498 renal 86.7% | CCRF-CEM leukemia 27.5% | MOLT-4 leukemia 26.3% | SR leukemia 37.7%

CCOC(=O)CSc1c(-c2ccccc2)c2cc(Cl)ccc2[nH]c1=O
inactive: HT29 colon 105% | SNB-75 CNS 94.1% | SNB-19 CNS 108% | PC-3 prostate 91.9% | UACC-62 melanoma 92.6% | SK-MEL-28 melanoma 109% | SK-MEL-2 melanoma 114% | SN12C renal 102% | UO-31 renal 86.2% | TK-10 renal 107% | ACHN renal 97.6% | CAKI-1 renal 92% | A498 renal 101% | CCRF-CEM leukemia 95.7% | MOLT-4 leukemia 88.3% | SR leukemia 75.8%

CCN1CCN(C(=S)SCC(=O)Nc2nc3ccc(C)cc3s2)CC1
active: LOX IMVI melanoma 3.49%
inactive: HT29 colon 102% | SNB-75 CNS 89% | U251 CNS 110% | PC-3 prostate 88.8% | SK-MEL-5 melanoma 97.5% | SK-MEL-28 melanoma 108% | SK-MEL-2 melanoma 105% | EKVX NSCLC 122% | SN12C renal 99.1% | UO-31 renal 60.6% | TK-10 renal 111% | ACHN renal 103% | CAKI-1 renal 87.2% | A498 renal 126% | MOLT-4 leukemia 111% | SR leukemia 103%

COc1cc(/C=C2\CCC/C(=C\c3cc(CN4CCOCC4)c(O)c(OC)c3)C2=O)cc(CN2CCOCC2)c1O
active: HT29 colon 3.44% | SNB-75 CNS 4.53%
inactive: U251 CNS 22% | PC-3 prostate 39.9% | SK-MEL-5 melanoma 52.3% | UACC-62 melanoma 40% | LOX IMVI melanoma 13.3% | SK-MEL-28 melanoma 58.7% | SK-MEL-2 melanoma 62.7% | EKVX NSCLC 54.3% | SN12C renal 29.3% | UO-31 renal 52.6% | TK-10 renal 53.8% | ACHN renal 25.1% | CAKI-1 renal 46.1% | A498 renal 58.6% | CCRF-CEM leukemia 14.8% | MOLT-4 leukemia 11% | SR leukemia 38%

NCCNc1nc2ccccc2c2c(=O)c3cc(F)cc(Cl)c3sc12
active: HT29 colon -64.3% | U251 CNS -84.3% | PC-3 prostate -70.4% | LOX IMVI melanoma -92.1% | SK-MEL-28 melanoma -89.8% | EKVX NSCLC -68.5% | SN12C renal -83.7% | UO-31 renal -93.7% | TK-10 renal -30.6% | ACHN renal -94.7% | CAKI-1 renal -96.3% | CCRF-CEM leukemia -28.1% | SR leukemia -27.7%
inactive: SNB-75 CNS 44.6% | SK-MEL-5 melanoma 85.5% | UACC-62 melanoma 44.8% | SK-MEL-2 melanoma 99.1% | A498 renal 46.9% | MOLT-4 leukemia 29.1%

Nc1ccc(-c2nn3c(CCC(=O)c4nc5ncccc5[nH]4)nnc3s2)c(O)c1
inactive: HT29 colon 103% | SNB-75 CNS 70.3% | U251 CNS 103% | PC-3 prostate 82.8% | UACC-62 melanoma 92.9% | SK-MEL-28 melanoma 105% | SK-MEL-2 melanoma 100% | EKVX NSCLC 98% | SN12C renal 87.8% | UO-31 renal 68.7% | TK-10 renal 144% | ACHN renal 90.5% | CAKI-1 renal 70.1% | A498 renal 75.3% | CCRF-CEM leukemia 94.1% | MOLT-4 leukemia 82.8%

Cc1c(-c2csc(-n3nc(C(F)(F)F)cc3C(F)(F)F)n2)no[n+]1[O-]
inactive: HT29 colon 99.2% | SNB-19 CNS 94.1% | U251 CNS 104% | PC-3 prostate 98.6% | UACC-62 melanoma 89.5% | LOX IMVI melanoma 99% | SK-MEL-2 melanoma 99.4% | EKVX NSCLC 69.6% | SN12C renal 95.7% | UO-31 renal 85.8% | TK-10 renal 118% | ACHN renal 107% | CAKI-1 renal 87.6% | CCRF-CEM leukemia 95.7% | MOLT-4 leukemia 87.3% | SR leukemia 91.1%

CCOC(=O)C(CC(=O)O)=C(C(=O)OCC)C(=O)OCC
inactive: HT29 colon 134% | SNB-75 CNS 91.8% | PC-3 prostate 112% | UACC-62 melanoma 113% | LOX IMVI melanoma 106% | SK-MEL-28 melanoma 101% | SK-MEL-2 melanoma 128% | SN12C renal 104% | UO-31 renal 98.8% | TK-10 renal 120% | ACHN renal 105% | CAKI-1 renal 99.6% | A498 renal 104% | CCRF-CEM leukemia 110% | MOLT-4 leukemia 95.8% | SR leukemia 95.8%

CN1C(=O)N(C)C2C1NN=c1s/c(=C\c3ccc([N+](=O)[O-])cc3)c(=O)n12 (stereo not drawn)
inactive: HT29 colon 25.9% | SNB-19 CNS 54% | PC-3 prostate 45.8% | UACC-62 melanoma 39.4% | LOX IMVI melanoma 51.3% | SK-MEL-28 melanoma 76.9% | SK-MEL-2 melanoma 64.6% | EKVX NSCLC 87.5% | SN12C renal 88.7% | UO-31 renal 63.5% | TK-10 renal 95.2% | ACHN renal 53.6% | CAKI-1 renal 40.2% | CCRF-CEM leukemia 70.4% | MOLT-4 leukemia 64.3% | SR leukemia 22%

CCCCCCCCCCOC(=O)c1ccccc1C(=O)OCCCC
inactive: HT29 colon 105% | SNB-75 CNS 81.9% | U251 CNS 101% | PC-3 prostate 90.4% | LOX IMVI melanoma 102% | SK-MEL-2 melanoma 111% | UO-31 renal 81.3% | TK-10 renal 108% | ACHN renal 109% | A498 renal 121% | CCRF-CEM leukemia 103% | MOLT-4 leukemia 95.4% | SR leukemia 100%

COC(=O)[C@H]1CCCN1C(=O)[C@H]1CCCN1C(=O)[C@H](Cc1c[nH]c2ccccc12)NC(=S)Nc1cc(C(F)(F)F)cc(C(F)(F)F)c1
active: HT29 colon 7.55% | SR leukemia 4.48%
inactive: SNB-75 CNS 52.8% | PC-3 prostate 39.9% | UACC-62 melanoma 57% | SK-MEL-28 melanoma 54.8% | SK-MEL-2 melanoma 94.9% | SN12C renal 51% | UO-31 renal 45.5% | TK-10 renal 80.9% | ACHN renal 49% | CAKI-1 renal 38.6% | A498 renal 77% | MOLT-4 leukemia 29.4%

CCN1C(=O)N(c2ccccc2)C2NN=c3s/c(=C4\C(=O)N(C(C)C)c5ccccc54)c(=O)n3C21 (stereo not drawn)
active: HT29 colon 9.74%
inactive: SNB-19 CNS 35.7% | U251 CNS 25.9% | PC-3 prostate 25.7% | UACC-62 melanoma 37.6% | LOX IMVI melanoma 31.4% | SK-MEL-28 melanoma 62.8% | SK-MEL-2 melanoma 48.8% | EKVX NSCLC 55.9% | SN12C renal 38.7% | UO-31 renal 55.6% | TK-10 renal 74.9% | ACHN renal 37.1% | CAKI-1 renal 49.1% | CCRF-CEM leukemia 15.1% | MOLT-4 leukemia 20.9% | SR leukemia 14.6%

COc1cc(/C=C2\Oc3cc(OCCCN4CCCC4)ccc3C2=O)cc(OC)c1
inactive: SNB-19 CNS 64.7% | PC-3 prostate 39.3% | UACC-62 melanoma 71.1% | SK-MEL-28 melanoma 73.5% | SK-MEL-2 melanoma 108% | EKVX NSCLC 77.1% | SN12C renal 78.8% | UO-31 renal 53.4% | TK-10 renal 101% | CAKI-1 renal 58.6%
active: HT29 colon -42.4% | LOX IMVI melanoma -78% | CCRF-CEM leukemia -24.4% | MOLT-4 leukemia -22.9% | SR leukemia -49.3%

CC[C@H](C)[C@@H](C(=O)OC)n1cc(CNC(=O)[C@@H](Cc2ccccc2)NC(=O)OCc2ccccc2)nn1
inactive: SNB-75 CNS 101% | SNB-19 CNS 93.2% | U251 CNS 91.5% | PC-3 prostate 100% | SK-MEL-5 melanoma 103% | UACC-62 melanoma 94.6% | LOX IMVI melanoma 99.5% | SK-MEL-28 melanoma 110% | SK-MEL-2 melanoma 105% | EKVX NSCLC 92.6% | SN12C renal 94.6% | UO-31 renal 76.7% | TK-10 renal 101% | CAKI-1 renal 83.4% | A498 renal 83.3% | CCRF-CEM leukemia 85.1% | MOLT-4 leukemia 69.1% | SR leukemia 103%

COc1ccc2[nH]c(O)c(N=NC(=O)c3oc4ccccc4c3C)c2c1
inactive: HT29 colon 27.3% | SNB-19 CNS 42.7% | PC-3 prostate 21.8% | UACC-62 melanoma 34.3% | LOX IMVI melanoma 16.3% | SK-MEL-28 melanoma 15.8% | SK-MEL-2 melanoma 70.9% | EKVX NSCLC 37.3% | SN12C renal 34.9% | CCRF-CEM leukemia 57.1% | MOLT-4 leukemia 50.9% | SR leukemia 43.5%
active: U251 CNS 2.05% | UO-31 renal -55.3% | TK-10 renal -64% | ACHN renal -50.9% | CAKI-1 renal -51.7%

CC(=O)SC1CC(=O)C=C2CCC3C4CCC(=O)OC4(C)CCC3C21C (stereo not drawn)
inactive: HT29 colon 101% | SNB-75 CNS 84.2% | U251 CNS 99.4% | PC-3 prostate 94% | LOX IMVI melanoma 97.8% | SK-MEL-28 melanoma 120% | SK-MEL-2 melanoma 106% | UO-31 renal 87% | TK-10 renal 93.8% | ACHN renal 106% | A498 renal 101% | CCRF-CEM leukemia 101% | MOLT-4 leukemia 105% | SR leukemia 111%

NC(=O)CSc1nc(-c2ccc(F)cc2)cc(-c2ccco2)n1
inactive: SNB-75 CNS 99.2% | SNB-19 CNS 106% | U251 CNS 99.2% | PC-3 prostate 89.1% | SK-MEL-5 melanoma 103% | UACC-62 melanoma 95.4% | LOX IMVI melanoma 96.4% | SK-MEL-28 melanoma 115% | SK-MEL-2 melanoma 101% | EKVX NSCLC 95.8% | SN12C renal 101% | UO-31 renal 75.2% | TK-10 renal 129% | CAKI-1 renal 85.7% | A498 renal 103% | CCRF-CEM leukemia 107% | MOLT-4 leukemia 97.9% | SR leukemia 94.5%

c1ccc2c(c1)oc1cc3sccc3nc12
inactive: HT29 colon 106% | SNB-19 CNS 98.3% | U251 CNS 92% | PC-3 prostate 93.4% | UACC-62 melanoma 94.2% | LOX IMVI melanoma 96.8% | SK-MEL-28 melanoma 109% | SK-MEL-2 melanoma 95.3% | EKVX NSCLC 101% | SN12C renal 93% | UO-31 renal 66.6% | TK-10 renal 135% | ACHN renal 99.5% | CAKI-1 renal 78% | CCRF-CEM leukemia 100% | MOLT-4 leukemia 97.7% | SR leukemia 96.5%
